SKN-1 inh = suppressors of acrylamide-induced Pgst-4::GFP reporter in worms, primary screen, SKN-1 inhibitor project, whole organism, uHTS, GFP/RFP fluorescence ratio, strain VP596 | inhibition, % at 21.8 µM | C. elegans VP596 Pgst-4::GFP/RFP ratio, 24 h | AID 624304, 2012 | 360,000 compounds, 0.49% hits;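 active = interference check ratio from 0.5 to 1.5 plus GFP to RFP signal ratio inhibition reaching or exceeding a fixed threshold, cut at about 30% in these data, passing the limit was not always enough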
CHRM1 PAM = human M1 muscarinic receptor positive allosteric modulators, primary screen, CHO-K1 cells, Fluo-8 calcium fluorescence, 1536-well; Muscarinic acetylcholine receptor M1 (Homo sapiens), P11229; CHO-K1 hM1, ACh EC20; 0% = ACh EC20, 100% = maximal ACh; activation, % at 3 µM; 360,000 compounds, 0.088% hits; AID 588819, 2011; in the data active = activation above about 19%, passing the limit was not always enough
Target sequence (P11229 whole entry, looked up): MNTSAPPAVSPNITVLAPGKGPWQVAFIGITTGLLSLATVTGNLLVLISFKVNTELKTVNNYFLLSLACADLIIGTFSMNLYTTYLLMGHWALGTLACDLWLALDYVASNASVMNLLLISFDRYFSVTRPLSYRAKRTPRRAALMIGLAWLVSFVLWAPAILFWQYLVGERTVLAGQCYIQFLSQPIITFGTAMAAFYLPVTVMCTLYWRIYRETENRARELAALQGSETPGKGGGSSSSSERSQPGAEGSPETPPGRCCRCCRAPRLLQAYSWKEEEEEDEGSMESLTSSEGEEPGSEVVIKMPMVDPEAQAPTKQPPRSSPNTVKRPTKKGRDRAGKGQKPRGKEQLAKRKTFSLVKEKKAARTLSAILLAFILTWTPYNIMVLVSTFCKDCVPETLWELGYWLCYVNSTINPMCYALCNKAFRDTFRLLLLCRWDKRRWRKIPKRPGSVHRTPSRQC
CHRM1 agonist = human M1 muscarinic receptor agonists, primary screen, Fluo-8 calcium fluorescence, CHO-K1 cells, HTS; Muscarinic acetylcholine receptor M1 (Homo sapiens), P11229; CHO-K1 hM1, agonist mode; 0% DMSO, 100% acetylcholine EC100; activation, % at 3 µM; 360,000 compounds, 0.33% hits; AID 588814, 2011;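 active = activation above the run's mean compound activation plus 3 SD, cut at about 16% in these data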;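 also: peak over basal fluorescence ratio within a 140 s kinetic read after compound addition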
CHRM1 antagonist = human M1 muscarinic receptor antagonists, primary screen, CHO-K1 cells, Fluo-8 calcium fluorescence, 1536-well. AID 588852, 2011. 360,000 compounds, 1.3% hits. CHO-K1 hM1, ACh EC80 antagonist. inhibition, % at 3 µM;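 active = percent inhibition above its own plate's cutoff, namely the mean of that plate's compound wells plus 3 SD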;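 also: peak over basal fluorescence ratio during 140 s after agonist addition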
ATG4B inhibitor = ATG4B protease inhibitors, primary screen, biochemical, fluorescence, uHTS | inhibition, % at 8.33 µM | 340,000 compounds, 0.51% hits | ATG4B cleavage of LC3-PLA2, NBD-HPC fluorescence, 1 h; in the data active = inhibition above about 40%
Myeloid diff 2 = induction of myeloid progenitor differentiation, primary screen, cell-based, flow cytometry, MLPCN library; ER-HoxA9 myeloid progenitors, lysozyme-GFP differentiation; calls only at 10 µM; 360,000 compounds, 1% hits;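 active = normalized GFP-positive differentiation at or above the plate's own cutoff, the solvent-only control mean plus 3 SD; inconclusive = no clear call, values can overlap the other calls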;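 also: cells exposed to compound for four days before flow analysis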
A number is an active result; . = inactive; ? = inconclusive; / = no result shown; + = active, no number. Rows were chosen to be rich in hits. Some 3.5% of all compounds tested hit in one or more screens of this group.

SMILES	SKN-1 inh	CHRM1 PAM	CHRM1 agonist	CHRM1 antagonist	ATG4B inhibitor	Myeloid diff 2
Cc1ccc(NC(=O)CN2C(=O)NC(C)(c3ccc(Cl)cc3)C2=O)cc1 (stereo not given)	.	.	18.4	.	.	.
Cc1cc(Br)ccc1OCCCCN1CCCCC1	.	.	.	42	.	.
CN(C)c1ccc(N=Nc2nccs2)cc1	56	.	.	.	/	.
FC(F)(F)C1=CC(c2ccc(Cl)cc2)=NCCN1	36	.	.	.	.	.
COc1ccc(N(C(=O)c2ccco2)C(C(=O)NC2CCCC2)c2ccc(OC)c(OC)c2)cc1 (stereo not given)	.	.	.	.	.	.
O=C(Nc1nc(-c2cc(F)ccc2F)cs1)C1=NN(c2ccccc2)C(=O)CC1	.	.	.	.	.	.
N#CC(C#N)=c1ccc2c(c1)N1C3=C(CCCC3)CC3CCCCC31N=2 (stereo not given)	.	.	.	.	.	+
CN(C)CCNc1ncnc2c1sc1nc(N3CCCC3)c3c(c12)CC(C)(C)OC3	50	.	.	.	.	.
Cc1ccc2c(c1)N(C)/C(=C/c1cccc[n+]1CCO)S2	.	.	.	.	.	+
OCC1(Cc2ccccc2)CCN(CCCC2CCCC2)CC1	.	.	.	34.5	.	.
Cc1ccc(C(C(=O)NCc2ccccc2)N(Cc2cccs2)C(=O)c2ccc3c(c2)OCCO3)cc1 (stereo not given)	.	.	.	33	.	.
Cc1ccc(CNc2ccc3c(c2)OCO3)cc1	.	.	.	.	.	+
Cn1cccc1Cc1nnc(SCC(=O)Nc2ccccc2F)n1CCc1ccccc1	.	.	.	.	.	+
CN(CC(=O)Nc1cccc(S(=O)(=O)N2CCCC2)c1)CC(=O)Nc1ccc(F)c(F)c1F	.	.	.	.	.	.
CCOc1ccc2[nH]c(=O)c(C(c3nnnn3C3CCCCC3)N3CCN(C)CC3)cc2c1 (stereo not given)	.	.	.	.	.	.
CC(=O)Nc1ccc(S(=O)(=O)Nn2cnnc2)cc1	.	.	.	.	.	.
CN(C)C(=O)CSc1nnc(Cc2ccccc2)n1CC1CCCO1 (stereo not given)	.	.	.	.	.	.
CC1CCCN(C/C=C/c2ccccc2[N+](=O)[O-])C1 (stereo not given)	.	.	.	.	.	.
CCOc1ccc2noc3c2c1C(=O)c1ccccc1-3	.	.	21.5	.	.	.
COc1ccc(CCNC(=O)CN(c2ccc(OC)c(OC)c2)S(=O)(=O)c2ccc(C)cc2)cc1	.	.	.	.	.	+
COc1ccc(-c2[nH]ncc2N=Nc2ccccc2)cc1	.	.	.	.	.	.
CC(C(=O)Nc1ccc2c(c1)OCCO2)c1ccc([N+](=O)[O-])cc1 (stereo not given)	.	.	42	.	.	.
CCOC(=O)C1CCCN(C(=O)c2ccc(-c3ccc([N+](=O)[O-])cc3)o2)C1 (stereo not given)	.	.	38.8	.	.	.
Nc1nnc2cc(Cl)ccc2n1	.	28	.	.	.	.
CN1CCN(c2ccc(NC(=O)c3cccc(OCc4ccccc4)c3)cc2)CC1	.	.	.	.	.	.
CC(C)(C)c1ccc(S(=O)(=O)N2CCSC2)cc1	.	.	.	39	.	.
CCOC(=O)c1c(C)oc2c1c(CN1CCN(C(=O)OCC)CC1)c(O)c1ccccc12	.	.	17	.	.	.
CC(C)N(C(=O)[C@H]1C[C@H](CC(=O)NCCCN(C)C)C(=O)N2CCc3c([nH]c4cc(-c5ccco5)ccc34)[C@]12C)C(C)C	.	.	.	.	.	.
Cc1ccc(S(=O)(=O)Oc2ccccc2/C=C2\SC(=O)NC2=O)cc1	.	.	.	.	.	.

Source: PubChem (several laboratories)
